Screening results (PubChem BioAssay)
Most compounds without a hit are left out; they make up all but 2.4% or so of the library.
D2 antag: HTS Assay for Allosteric Antagonists of the Human D2 Dopamine Receptor: Primary Screen for Antagonists; HEK293 TREx D2 cells, calcium flux, dopamine EC80; inhibition, % at 10 µM; 340,000 tested, 2% active; in the data active = inhibition above about 30%; inactive = below that, where a call was filed; note: 0% is about no effect
Target sequence (P14416 whole entry, looked up): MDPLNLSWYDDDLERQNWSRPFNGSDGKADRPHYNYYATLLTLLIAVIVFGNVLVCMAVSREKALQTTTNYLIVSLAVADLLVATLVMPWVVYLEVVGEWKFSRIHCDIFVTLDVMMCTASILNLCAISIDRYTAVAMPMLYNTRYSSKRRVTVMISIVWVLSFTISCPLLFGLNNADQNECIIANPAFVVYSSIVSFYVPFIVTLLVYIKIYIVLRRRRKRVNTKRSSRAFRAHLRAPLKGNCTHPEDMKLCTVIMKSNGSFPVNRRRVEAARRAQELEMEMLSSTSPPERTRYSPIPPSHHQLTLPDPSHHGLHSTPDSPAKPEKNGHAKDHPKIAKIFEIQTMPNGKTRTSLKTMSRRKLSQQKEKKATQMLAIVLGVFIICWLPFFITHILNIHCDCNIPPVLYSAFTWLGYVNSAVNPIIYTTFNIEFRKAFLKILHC
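HEK293 T-REx D2 cells, tet-induced, calcium dye no-wash. Cpd pintool add, 180 s kinetic, then EC80 DA, 180 s kinetic. Ca flux read.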
D2 ag-1: Beta-Arrestin HTS for Positive Allosteric Modulators of the Human D2 Dopamine Receptor: Agonists; D(2) dopamine receptor (Homo sapiens), P14416; DiscoveRx PathHunter D2 beta-arrestin, luminescence, 90 min; 100% = 57 uM dopamine signal; activation, % (test concentration not listed); 360,000 tested, 0.084% active; in the data active = activation above about 40%
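DiscoveRx PathHunter D2 beta-arrestin cells (2,100/well) attached overnight, then compound-stimulated 90 min at 37 C in HBSS/10 mM HEPES/0.1% Tween-20 buffer; beta-galactosidase complementation read by luminescence after 1 h at ambient temperature. Dopamine 57 uM final (EC100) as control.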
D2 PAM-1: HTS Assay for Positive Allosteric Modulators of the Human D2 Dopamine Receptor: Primary Screen for Potentiators; potentiation, % at 10 µM; 340,000 tested, 0.34% active; AID 485347, 2010; HEK293 T-REx D2, calcium flux, EC20 dopamine potentiation; D(2) dopamine receptor (Homo sapiens), P14416;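 active = potentiation over 3 SD above the plate norm, cut at about 30% in these data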; note: 0% is about no effect
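Tetracycline-induced Hek293 Trex D2 cells, force-coupled to calcium, loaded with no-wash calcium dye. Compound added with 180 s kinetic read for agonism, then EC20 dopamine and a further 180 s read for potentiation.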
D2 ag-2: HTS Assay for Allosteric Agonists of the Human D2 Dopamine Receptor: Primary Screen for Agonists. D(2) dopamine receptor (Homo sapiens), P14416. activation, % at 2 µM. 340,000 tested, 0.53% active. HEK293 T-REx D2 cells, calcium flux agonist mode. AID 485358, 2010;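 active = activation over 3 SD above normal in the single-dose calcium agonist read, cut at about 30% in these data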; note: 0% is about no effect
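Tetracycline-induced HEK293 Trex cells with D2 receptor force-coupled to calcium signaling, plated overnight at 30 C and loaded with no-wash calcium dye. Calcium flux read kinetically for 180 s after compound addition; responses flag agonists.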
D2 PAM-2: Beta-Arrestin HTS for Positive Allosteric Modulators of the Human D2 Dopamine Receptor: Potentiators; D(2) dopamine receptor (Homo sapiens), P14416; DiscoveRx D2 beta-arrestin cells, luminescence, 90 min; 100% = 57 uM dopamine signal; AID 624464, 2012; potentiation, % (concentration not given with the values); 360,000 tested, 0.23% active; in the data active = potentiation above about 50%
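PathHunter beta-arrestin assay in DiscoveRx D2 cells. Compounds were added with an EC20 of dopamine (50 nM final) for 90 min at 37 deg C. Luminescence was read 1 h after detection reagent, with 57 uM dopamine as the EC100 control.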
The depositor's hits bear a star; . = not tested or not shown.

SMILES	D2 antag	D2 ag-1	D2 PAM-1	D2 ag-2	D2 PAM-2
CC(C)(C)C(=O)NC(=S)NNC(=O)C(c1ccccc1)c1ccccc1	75*	-16	-11	99*	-21
Cc1cc(C)n(-c2ccc([N+](=O)[O-])cc2)n1	34*	2	-2	-1	-1
COc1cc(OC)c(NC(=O)N2CCc3cc(S(=O)(=O)N4CCC(C)CC4)ccc32)cc1Cl	.	.	-7	0	.
O=C(CSCC(=O)NC1CC1)Nc1ccc2ccccc2c1	35*	0	-21	1	-29
COc1ccc(NC(=O)COC(C)=O)cc1Cl	13	-5	-3	0	-3
COc1ccc(C(=O)NC(=S)Nc2ccc(N3CCCC3)cc2)cc1	.	6	.	.	-2
COc1ccc(OC)c(NC(=O)N2c3ccccc3Sc3ccccc32)c1	.	.	9	-1	.
O=C(Nc1cccnc1)c1cc(-c2ccc(Cl)cc2Cl)on1	35*	3	7	1	-2
COc1ccc(/C=C/C(=O)c2ccc(Cl)s2)cc1O	37*	-5	-3	1	2
COc1ccc(-c2ccc(=O)n(CC(=O)Nc3ccc(C)cc3C)n2)cc1	.	.	7	0	.
CCOc1cc(CN2CCCC(N3CCN(c4ccc(F)cc4)CC3)C2)ccc1OC (stereo unspecified)	-2	-4	-15	0	-1
CCCOc1ccc(OC(=O)c2sc3ncn(Cc4cccc(F)c4)c(=O)c3c2C)cc1	.	.	-2	0	.
O=C1OC(c2ccccc2)(c2ccc(O)cc2)c2ccccc21 (stereo unspecified)	.	-1	.	.	-2
COc1ccc(Oc2coc3cc(OC(=O)c4cccs4)ccc3c2=O)cc1	-19	0	37*	0	-4
CCOC(=O)CSc1nnc(NC(=O)c2cc([N+](=O)[O-])cc([N+](=O)[O-])c2)s1	2	9	-1	0	63*
Cc1cccc(-c2nnn3c2nc(NCc2ccccc2)c2ccccc23)c1	.	.	4	1	.
CCN(c1ccc(OC)cc1)S(=O)(=O)c1nnc(NC(=O)COc2ccccc2)s1	-9	5	37*	0	-6
O=C(CSc1n[nH]c(=O)[nH]c1=O)c1ccc(Cl)cc1Cl	5	-1	16	0	-2
Cc1cccc(NC(=O)C2CCCN(C(=O)Nc3ccc(F)cc3)C2)c1 (stereo unspecified)	31*	-4	1	-2	-20
C=CCN1C(=O)/C(=C/c2ccc(OC(C)=O)c(OCC)c2[N+](=O)[O-])SC1=S	30*	3	10	9	5
Clc1cccc(-n2ncc3c(NCCCn4ccnc4)ncnc32)c1	.	.	-1	1	.
COc1ccccc1CNS(=O)(=O)c1ccc(F)c(C(=O)Nc2cc(Cl)ccc2OC)c1	.	.	20	-1	.
CCn1cc(C(=O)O)c(=O)c2cc(F)c(N/N=C/c3ccccc3[N+](=O)[O-])cc21	30*	1	-21	7	-2
CCc1ccccc1NC(=S)N(CCN1CCOCC1)C1CCN(C(C)=O)CC1	31*	-4	1	-1	-1
COc1ccccc1NS(=O)(=O)c1cc(C(=O)NCC(c2ccco2)N2CCCCC2)ccc1C (stereo unspecified)	.	-1	.	.	-39
SMILES	D2 antag	D2 ag-1	D2 PAM-1	D2 ag-2	D2 PAM-2
CCCCN(CC)CCNC(=O)c1cc2c(-c3ccccc3F)nn(C)c2s1	-28	44*	-4	1	8
CCOC(=O)C1(CCOC)CCN(Cc2nc(C(C)C)cs2)CC1	33*	1	-3	-2	-9
C=CCOc1c(Br)cc(/C=C(\C#N)C(N)=O)cc1OC	-2	0	-4	1	-3
COc1ccc(OCCCC(=O)OCC(=O)NNC(=O)c2ccc([N+](=O)[O-])cc2)cc1	-5	-3	-2	0	-3
CCOC(=O)c1cccnc1SCc1cc(=O)n2ccccc2n1	7	1	3	-1	-8
COCCn1c(=O)[nH]c2cc(C(=O)OC)ccc2c1=O	-5	1	12	1	21
